Sampled rows, rich in hits. Any-hit rate of the full collection: about 1.5%.
PI5P4Ka inh – inhibitors of human PI5P4K alpha; PI5P4Kalpha enzyme, ADP-Glo luminescence, 60 min; stronger effect = lower value; max response, %; 330,000 tested, 1.2% active; AID 652105; active means max response of -50% or lower; inconclusive means between -30% and -50%; inactive means -30% or higher; further: value at the top dose of about 77 µM
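ADP-Glo luminescence end-point after a 60 min room-temperature kinase reaction. PI5P4Kalpha and substrate in HEPES pH 7.4 buffer with EGTA, 0.1% CHAPS and 5% DMSO; ATP at 5 microM final.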
GCN5L2 inh – blocks human GCN5L2 histone acetyltransferase; GCN5L2 HAT assay, ThioGlo1 CoA-SH fluorescence; Potency, µM (titrated, usually from 58.9 µM), usual class: inhibitors; 390,000 tested, 0.21% active; AID 504327; Q92830
Target sequence (Q92830 whole entry, looked up): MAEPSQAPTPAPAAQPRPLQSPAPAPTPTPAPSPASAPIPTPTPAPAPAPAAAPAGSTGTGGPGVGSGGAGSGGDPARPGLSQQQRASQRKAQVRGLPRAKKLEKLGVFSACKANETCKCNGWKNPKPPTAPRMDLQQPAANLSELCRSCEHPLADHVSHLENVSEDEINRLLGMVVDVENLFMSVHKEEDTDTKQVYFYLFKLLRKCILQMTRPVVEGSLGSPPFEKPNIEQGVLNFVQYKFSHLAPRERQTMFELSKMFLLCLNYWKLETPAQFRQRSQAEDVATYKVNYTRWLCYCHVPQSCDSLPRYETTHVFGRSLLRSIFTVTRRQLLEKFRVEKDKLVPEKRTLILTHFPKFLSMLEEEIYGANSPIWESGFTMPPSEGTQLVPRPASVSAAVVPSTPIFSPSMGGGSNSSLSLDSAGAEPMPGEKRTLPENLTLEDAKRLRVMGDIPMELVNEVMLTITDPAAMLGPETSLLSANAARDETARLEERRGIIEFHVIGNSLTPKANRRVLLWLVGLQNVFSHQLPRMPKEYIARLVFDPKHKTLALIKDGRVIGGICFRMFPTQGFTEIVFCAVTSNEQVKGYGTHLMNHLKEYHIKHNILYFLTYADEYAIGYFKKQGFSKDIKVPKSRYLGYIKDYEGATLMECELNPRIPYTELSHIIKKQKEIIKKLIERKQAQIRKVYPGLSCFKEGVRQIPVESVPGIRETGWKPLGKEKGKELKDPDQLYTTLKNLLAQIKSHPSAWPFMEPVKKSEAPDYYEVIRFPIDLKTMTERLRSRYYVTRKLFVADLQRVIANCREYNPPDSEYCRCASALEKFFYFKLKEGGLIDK
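Titration-based screen in which CoA formation is detected via maleimide probe ThioGlo1 (50uM) turning fluorescent on thiol reaction; substrates H3(1-25) 75uM and acetyl-CoA 70uM, GCN5L2 20nM, 20 min incubation at room temperature.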
APEX1 inh – inhibitors of human APE1 endonuclease; Potency, µM (titrated, usually from 65.8 µM), hits mostly inhibitors; 350,000 tested, 0.35% active; recombinant APE1, TAMRA/BHQ-2 abasic DNA cleavage fluorescence; P27695; further: nearly all actives have a fitted effect of over 55% in size
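Quantitative HTS: incision of a TAMRA/BHQ-2 double-stranded substrate bearing a tetrahydrofuran abasic site by 0.75 nM APE1 raises fluorescence. Substrate 50 nM final, added after 15 min compound preincubation at room temperature; progress as third-minus-first kinetic read difference.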
RECQ1 helicase – RECQ1 (human) helicase inhibition. 240,000 tested, 0.54% active. AID 2549. P46063. Potency, µM (highest dose often 57.3 µM), hits mostly inhibitors. RECQ1 DNA unwinding, red fluorescence kinetic read; further: nearly all actives have a fitted effect of over 30% in size
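50 nM RECQ1T1 preincubated 15 min with compound in Tris pH 8.0 buffer with MgCl2, DTT, Tween-20 and 2.5 ug/ml poly(dI-dC); started with 200 nM TAMRA/BHQ-2 forked duplex and 2 mM ATP. Unwinding read as fluorescence (525/598 nm), two reads 2 h apart.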
BLM helicase inh – blocks DNA unwinding by human BLM helicase | P54132 | recombinant BLM DNA unwinding, fluorescence dequenching | Potency, µM (top dose mostly 56.1 µM), most hits filed as inhibitors | 350,000 tested, 0.2% active; further: nearly all actives have a fitted effect of over 35% in size
FEN1 inhibitor – human FEN1 inhibition. 390,000 tested, 0.35% active. P39748. Potency, µM (doses to about 114 µM), hits mostly inhibitors. Recombinant FEN1 flap cleavage, fluorescence, 15 min; further: nearly all actives have a fitted effect of over 65% in size
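Compounds are tested as a concentration series against 10 nM FEN1; after a 15 min room-temperature preincubation, 50 nM substrate starts cleavage, with plate reads at 0 and 15 min. Normalized responses are fitted by a Hill equation.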
A number is an active result; . = inactive; ? = inconclusive; / = no result given; [ ] = remark or other dose. Unless noted, the call rests on the fitted dose curve; in most records, active means well fitted curve in the direction sought with a large enough effect; inconclusive means small, poorly fitted or top-dose-only effect, or another doubt; inactive means no such curve, though single readings can be large; an effect the other way counts as inactive or inconclusive.

SMILES | PI5P4Ka inh | GCN5L2 inh | APEX1 inh | RECQ1 helicase | BLM helicase inh | FEN1 inhibitor
Nc1ccc2c(O)cc(S(=O)(=O)O)cc2c1 | -58 | / | / | / | / | 8.9µM
O=C1C=CC(=O)c2c(O)c(Cl)c(Cl)c(O)c21 | / | 20µM | . | . | ? | /
O=C(NOC(=O)c1ccccc1)c1ccccc1 | . | 35.5µM | . | . | . | .
Cc1ccc(NC(=O)C(c2ccc(Cl)cc2)N2CCCCC2)cc1 (stereo not drawn) | . | 2.24µM | . | . | . | .
CCC(CO)n1c(SCc2cc([N+](=O)[O-])cc3c2OCOC3)nc2ccccc2c1=O (stereo not drawn) | . | . | . | . | . | .
CCCCCCC[n+]1ccc(/C=C/c2c[nH]c3ccccc23)c2ccccc21 | / | / | / | / | / | 25.1µM
CCOc1ccccc1N1C(=O)c2ccccc2N/C1=C\N1CCN(C(=O)c2ccco2)CC1 | / | / | / | / | / | .
COc1ccc(C(=O)c2cn(CC(=O)Nc3ccc4c(c3)OCCO4)c3ccc(OC)cc3c2=O)cc1 | / | . | / | / | 10µM | 39.8µM
O=c1[nH]c(=S)[nH]c2scc(-c3ccc(Br)cc3)c12 | -55 | / | / | / | / | .
CN1/C(=C/c2cccc[n+]2C)Sc2ccccc21 | . | . | . | / | . | 44.7µM
NC(=O)C1=CN(C2OC(COP(=O)(O)OP(=O)(O)OC[C@H]3O[C@@H](n4cnc5c(N)ncnc54)[C@H](OP(=O)(O)O)[C@@H]3O)C(O)C2O)C=CC1 (stereo partly drawn) | / | . | / | / | / | /
O=S(=O)(O)c1cccc2c(N=Nc3ccc(O)c4ncccc34)cccc12 | -80.6 | ? | 23.8µM | / | ? | ?
O=c1[nH]c(/C=C\c2ccc(O)c(O)c2)nc(O)c1[N+](=O)[O-] | -80 | . | ? | / | . | ?
N#Cc1nc(-c2ccc(OCc3ccccc3Cl)cc2)oc1N1CCCCCC1 | / | / | / | / | / | .
O=C(Cn1cncn1)N/N=C/c1cccc2ccccc12 | . | . | . | . | . | .
Cc1ccc(S(=O)(=O)N(CC(O)Cn2c3ccccc3c3ccccc32)c2cccc(C(N)=O)c2)cc1 (stereo not drawn) | / | . | / | / | . | .
C1=Cc2ccccc2/C1=C\c1cc2c3c(c1)CCCN3CCC2 | / | / | / | / | / | .
COc1ccc(-c2c(O)c3cc(O)cc(O)c3oc2=O)cc1 | / | . | . | . | . | /
O=C(Nc1ccc(Nc2ccncc2)cc1)c1ccc(Nc2ccnc3ccc([N+](=O)[O-])cc23)cc1[N+](=O)[O-] | -53.8 | . | . | . | . | .
Cc1cc(SCC(=O)N/N=C/c2ccc(O)c(O)c2O)c(C)cc1Br | -87 | . | ? | . | . | 40µM
Cn1nc(-c2cccnc2)nc2c(=O)n(C)c(=O)nc1-2 | / | / | / | / | / | .
COc1cc2c(-c3ccc(O)cc3)nc3c(c(C)nn3-c3ccccc3)c2cc1OC | . | . | . | . | 14µM | ?
NS(=O)(=O)c1ccc(CCNC(=O)C2Cc3ccccc3CN2C(=O)c2ccco2)cc1 (stereo not drawn) | . | . | . | . | . | .
Cn1c2ccccc2c(=O)c2ccc(C#CC3(N)CCCCC3)cc21 | . | . | . | / | . | 22.4µM
O=S(=O)(c1ccc(Cl)cc1)N1CCN(c2nc(-c3ccccc3)nc3ccccc23)CC1 | / | / | / | / | / | .
SMILES | PI5P4Ka inh | GCN5L2 inh | APEX1 inh | RECQ1 helicase | BLM helicase inh | FEN1 inhibitor
O=C(CNC(=O)C1CCCCC1)OCC(=O)c1ccc(C2CCCCC2)cc1 | / | / | / | / | / | .
c1ccc(CNc2ncnc3ccc(-c4ccc5c(c4)OCO5)cc23)cc1 | / | . | . | . | . | /
O=C(C[n+]1cccc(Br)c1)c1ccc2c(c1)CCCC2 | / | / | / | / | / | .
CS(=O)(=O)C1=NSC2=NC(=O)/C(=C\c3ccc(OC(=O)c4ccco4)cc3)C(=N)N21 | / | . | . | / | . | /
CC(=O)Oc1ccc2occ(/C=N/c3cc(=O)[nH]c(=S)[nH]3)c(=O)c2c1 | -51.3 | . | . | . | . | .
COc1cccc(NC(=O)c2ccccc2OCC(=O)Nc2ccc(Br)cc2)c1 | / | / | / | / | / | .
COc1cccc(OC)c1C1=Nn2c(nnc2-c2ccccc2O)SC1 | / | / | . | . | . | /
C=CCn1c(SCC(=O)Nc2ccccc2F)nc2ccccc2c1=O | . | . | . | / | . | .
S=c1[nH]nc(-c2ccncc2)n1/N=C/c1cn(-c2ccccc2)nc1-c1ccccc1 | -57.5 | . | . | . | . | .
Cc1cc(Nc2nn(C)c(N)c2C#N)ccc1F | -65.6 | . | . | . | . | .
CCOC(=O)c1cc(-c2ccc(/C=C3/C(=O)NC(=O)C(C#N)=C3C)o2)ccc1Cl | / | ? | ? | ? | . | ?
C/C=C1/C(=O)C[C@@H]2[C@H]3CCC4=CC(=O)CC[C@]4(C)[C@@H]3CC[C@]12C | / | . | . | . | / | /
O=C1NNC(c2ccccc2)=N/C1=C\c1ccco1 | -52.5 | . | . | . | . | .
CCN1C(=O)[C@H]2[C@H]3[C@H](O)[C@H](O)C/C(=N/O[C@@H](C)c4cc(-c5c(C)cc(C)cc5C)no4)[C@@H]3CC[C@@H]2C1=O | / | / | .[12.4 µM] | .[11.5 µM] | .[12.4 µM] | /
O=C1N/C(=N/O)S/C1=C/c1cccnc1 | -55.4 | . | . | . | . | .
O=C1/C(=C/c2ccccc2O)SC(=S)N1Cc1cccnc1 | -51 | . | . | . | . | .
COc1ccc(/C=C2/C(=O)ON=C2c2ccccc2)cc1OC | -59 | . | . | . | . | .
COc1ccc(-c2cc3ccc(O)cc3oc2=O)cc1 | . | 32µM | . | / | . | .
O=C(O)c1cc(=S)nc[nH]1 | -65.1 | / | / | / | / | .
CCn1nc(CC(=O)Nc2nnc(CC(=O)N3CCCC3)s2)c2ccccc2c1=O | . | . | . | . | . | .
CCc1n[nH]c(=S)n1/N=C/c1cc(OC)cc([N+](=O)[O-])c1O | -57 | ? | . | ? | . | .
O=c1cc(CCc2ccccc2)[nH]c(=O)[nH]1 | . | / | / | / | / | /
CCCc1[nH][nH]c(=O)c1C(c1ccccc1)C(C#N)C#N (stereo not drawn) | -50 | . | . | . | . | .
Cc1cc(C)cc(N2C(=O)CN(Cc3sccc3C)C2=S)c1 | . | . | . | . | . | .
COc1cc2c(NC3CCN(C)CC3)nc(N3CCCN(C)CC3)nc2cc1OCCCCCC(N)=O | / | / | / | / | / | .
CCCOC(C(=O)OC1CCN(C)CC1)(c1ccccc1)c1ccccc1 | / | . | / | / | . | /
Cc1ccc(-c2[nH]c(=S)[nH]c(=O)c2C#N)cc1 | -72.4 | . | . | . | . | .
Cc1oc2ccc(OCc3ccc(F)cc3Cl)cc2c1C(=O)O | . | . | . | . | . | .
Cc1ccccc1OCC1CO1 (stereo not drawn) | / | / | . | . | / | /
COc1ccc(C2Nc3ccccc3C(=O)N2c2cccc3ccccc23)cc1COc1c(C)cccc1C (stereo not drawn) | / | / | / | / | / | .
